PubChem BioAssay (NCATS)
Inconclusive results are not listed. Values without a mark were called inactive. The source made the active and inactive calls. The call rests on the fitted dose curve; in most records, active means well fitted inhibition curve with a large enough effect; inconclusive means small, poorly fitted or top-dose-only effect; inactive means flat fitted curve, though single readings scatter.

Legend:
CRL-7250 = normal cell line; test: Cytotoxic Profiling of Annotated Libraries Using Quantitative High-Throughput Screening (AID 1296008); details: Five cell lines viability, CellTiter-Glo ATP luminescence, 48-72 h; max response: active compounds read low; further: potency means the concentration at half of the fitted maximal effect; on max response: on the % scale 0 is the no-effect control and ±100 the full control effect
Outline: (§1)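 Cells exposed to compounds for 48 or 72 hr at 37 degrees Celsius. Viability read as ATP-coupled luminescence with CellTiter-Glo after 10 min at room temperature.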

HEK293 = test: as above; details: Five cell lines viability, CellTiter-Glo ATP luminescence, 48-72 h; max response: active compounds read low
Outline: as §1

HaCat [1] = test: as above; details: Five cell lines viability, CellTiter-Glo ATP luminescence, 48-72 h; max response: active compounds read low
Outline: as §1

KB-3-1 = test: as above; details: Five cell lines viability, CellTiter-Glo ATP luminescence, 48-72 h; max response: active compounds read low
Outline: as §1

NIH3T3 = test: as above; details: Five cell lines viability, CellTiter-Glo ATP luminescence, 48-72 h; max response: active compounds read low
Outline: as §1

HACAT [2] = test: qHTS assay to identify novel small-molecules to repurpose for Merkel cell carcinoma treatment (AID 1296009); details: MCC and control cell lines, CellTiter-Glo viability, 72 h; series mostly up to 44.8 µM
Outline: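 CellTiter-Glo luminescence after 72 hr compound exposure at 37 degree celsius gave cell viability. Libraries NPC and MIPE were run as 8- and 11-point dose responses; RLUs normalized to DMSO (negative) and no-cell (cytotoxicity) controls.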
Further: nearly all actives have a fitted effect of over 60% in size.

| SMILES | max response (CRL-7250) | max response (HEK293) | max response (HaCat [1]) | outcome (KB-3-1) | max response (NIH3T3) | max response (KB-3-1) | outcome (CRL-7250) | outcome (HaCat [1]) | Potency (HACAT [2]) | Potency (HEK293) |
| --- | --- | --- | --- | --- | --- | --- | --- | --- | --- | --- |
| CC1C(OC(=O)c2ccccc2)C(O)C2C(C(=O)O)=COC(OC3OC(CO)C(O)C(O)C3O)C12 (stereo not given) | 3.33% | -0.0764% | -2.92% | inactive | 4.34% | – | – | – | – | – |
| CC(C)(O)CC(CO)NC(=O)CC(O)CC(=O)Cc1ccccc1 (stereo not given) | 2.18% | 0.672% | 3.84% | – | 2.22% | 2.2% | – | – | – | – |
| COCC1OC(OC(C)(C)C2CCC3(C)C=C(C4CCC5C4(C)CC(O)C4OC(C(C)(C)OC6OC(CO)C(O)C(O)C6NC(C)=O)CCC45C)CCC3O2)C(NC(C)=O)C(O)C1O (stereo not given) | 2.51% | -5.83% | -6.25% | – | 1.73% | 1.62% | – | – | – | – |
| CC(=O)C1=CCC2C3CCC4CC(O[C@@H]5O[C@H](CO)[C@@H](O[C@@H]6O[C@@H](C)[C@H](O)[C@@H](O)[C@H]6O)[C@H](O)[C@H]5O[C@@H]5O[C@H](CO)[C@@H](O)[C@H](O)[C@H]5O)CCC4(C)C3CCC12C (stereo not given in full) | -10.3% | -11.1% | -22.8% | inactive | -4.06% | – | – | – | – | – |
| CC1OC(OC2CCC3(C)C(CCC4(C)C3CC=C3C5CC(C)(C)CCC5(C(=O)OC5OC(CO)C(O)C(O)C5O)CCC34C(=O)O)C2(C)C)C(O)C(O)C1O (stereo not given) | – | -0.856% | -11.4% | – | -6.15% | 4.21% | inactive | – | – | – |
| O=C(O)COCCN1CCN([C@H](c2ccccc2)c2ccc(Cl)cc2)CC1 | 2.26% | -2.41% | -30.6% | – | 0.14% | 0.104% | – | – | – | – |
| COc1ccc([C@H]2CNC(=O)C2)cc1OC1CCCC1 | -5.24% | -1.53% | -27.2% | – | -18.3% | -2.59% | – | – | – | – |
| CN1CCc2nc(C(=O)N[C@@H]3C[C@@H](C(=O)N(C)C)CC[C@@H]3NC(=O)C(=O)Nc3ccc(Cl)cn3)sc2C1 | 3.08% | -78.6% | -24.6% | – | -49.4% | -42% | – | – | – | – |
| CC(C)S(=O)(=O)N[C@H]1CCOC[C@@H]1c1ccc(-c2ccc(C#N)s2)cc1 | – | -111% | – | inactive | -6.39% | – | inactive | inactive | inactive | – |
| OCC1OC(Oc2cc(O)cc(/C=C/c3ccc(O)cc3)c2)C(O)C(O)C1O (stereo not given) | -6.35% | 2.65% | – | – | -0.337% | 5.61% | – | inactive | inactive | – |
| Cc1cccc(Oc2cnc(=O)[nH]c2)c1 | – | 2.27% | -9.89% | – | -28.2% | 3.8% | inactive | – | – | – |
| C/C=C/C1=CC2=C(CO1)C(=O)C(C)(O)C(OC(=O)c1c(C)cc(OC)cc1O)C2 (stereo not given) | -7.89% | – | – | – | -6.89% | 3.88% | – | inactive | inactive | 11.4 µM (active) |
| O=C1NC(Cc2c[nH]c3ccccc23)C(=O)NC1Cc1cnc[nH]1 (stereo not given) | – | -5.57% | – | inactive | 3.67% | – | inactive | inactive | inactive | – |
| CC(C)CN(C[C@@H](O)[C@H](Cc1ccccc1)NC(=O)O[C@@H]1CO[C@H]2OCC[C@H]21)S(=O)(=O)c1ccc(N)cc1 | 4.36% | -6.82% | -6.53% | – | -1.09% | -3.21% | – | – | – | – |
| CC1OC(OC2C(CO)OC(OCC3OC(OC(=O)C45CCC(C)(C)CC4C4=CCC6C7(C)CCC(OC8OC(CO)C(O)C(OC9OC(CO)C(O)C(O)C9O)C8O)C(C)(C)C7CCC6(C)C4(C)CC5)C(O)C(O)C3O)C(O)C2O)C(O)C(O)C1OC1OC(CO)C(O)C(O)C1O (stereo not given) | -0.747% | -0.594% | -8.62% | – | -0.84% | -0.0406% | – | – | – | – |
| COc1cc(OC)cc(C(=O)Nc2ccc(Cl)c(-c3nc4ccc(N(C)C)cc4[nH]3)c2)c1 | – | – | – | – | -0.734% | 2.52% | inactive | inactive | inactive | 10.3 µM (active) |
